This is part of a sample that, as a whole, favours compounds with a hit. Of some 83,000 tested, about 20% had one in any assay.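 Single-dose data. Exposure time 48 hours. Values below 10 considered active.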 Activity calls are given as the source filed them.
Key:
Experiment in all cases: NCI-60 one-dose screen, 48 h (100 = growth as untreated, 0 = no growth, -100 = all killed)
Details in all cases: 10 µM unless noted
HCT-15 colon = test system: HCT-15 colon
HT29 colon = test system: HT29 colon
SNB-75 CNS = test system: SNB-75 CNS
SNB-19 CNS = test system: SNB-19 CNS
U251 CNS = test system: U251 CNS
PC-3 prostate = test system: PC-3 prostate
SK-MEL-5 melanoma = test system: SK-MEL-5 melanoma
UACC-62 melanoma = test system: UACC-62 melanoma
LOX IMVI melanoma = test system: LOX IMVI melanoma
SK-MEL-28 melanoma = test system: SK-MEL-28 melanoma

Measured: growth

COc1ccc(-c2nc3ccc(-c4nnc(SCc5ccccc5)o4)cc3[nH]2)cc1
active: HCT-15 colon -17.4% | HT29 colon 9.58% | SNB-75 CNS -82.8% | SNB-19 CNS 2.92% | U251 CNS -77.1% | SK-MEL-5 melanoma -21.7% | UACC-62 melanoma -72.3% | LOX IMVI melanoma -96.6% | SK-MEL-28 melanoma -36.3%
inactive: PC-3 prostate 20.1%

CC(=O)c1ccc2c(N)c(C(=O)Nc3ccc(C(F)(F)F)cc3)sc2n1
active: SK-MEL-5 melanoma -5%
inactive: HCT-15 colon 40.7% | HT29 colon 82.2% | SNB-75 CNS 84.7% | SNB-19 CNS 67.9% | U251 CNS 72.6% | PC-3 prostate 70.2% | UACC-62 melanoma 59.7% | LOX IMVI melanoma 37.8% | SK-MEL-28 melanoma 87.2%

COc1cc(/C=C/C(=O)c2cnn(-c3cc(=O)[nH]c4ccc(Br)cc34)c2C)cc(OC)c1OC
active: HCT-15 colon -54.9% | HT29 colon -58.7% | SNB-75 CNS 9.81% | SNB-19 CNS -2.48% | U251 CNS -76.7% | PC-3 prostate -23.9% | SK-MEL-5 melanoma -96.2% | UACC-62 melanoma -71.7% | LOX IMVI melanoma -89.8% | SK-MEL-28 melanoma -53%

COc1ccc(NC(=O)CSc2nnc(-c3ccc(-c4nc5ccc(Cl)cc5[nH]4)cc3)o2)cc1
inactive: HCT-15 colon 41.9% | HT29 colon 47.8%
active: SNB-75 CNS 5.21% | SNB-19 CNS -29.2% | U251 CNS -58% | PC-3 prostate -20.7% | SK-MEL-5 melanoma 7% | UACC-62 melanoma -32.6% | LOX IMVI melanoma -33.3% | SK-MEL-28 melanoma -76%

O=C(Nc1ccc(F)cc1)Nc1nc2ccc([N+](=O)[O-])cc2s1
inactive: SNB-19 CNS 15.1% | PC-3 prostate 18.4% | LOX IMVI melanoma 12.5%
active: HCT-15 colon 6.88% | HT29 colon 4.5% | SNB-75 CNS -16.6% | U251 CNS 6.53% | SK-MEL-5 melanoma -84% | UACC-62 melanoma -5.55% | SK-MEL-28 melanoma 7.31%

COc1cc(CNC(=O)C[C@H](C)CCC=C(C)C)ccc1OCc1cn(-c2ccc(Br)cc2)nn1
inactive: HCT-15 colon 82.4% | HT29 colon 94.4% | SNB-75 CNS 47.3% | SNB-19 CNS 57.7% | U251 CNS 63.4% | PC-3 prostate 81.4% | SK-MEL-5 melanoma 55.7% | UACC-62 melanoma 65.1% | LOX IMVI melanoma 74% | SK-MEL-28 melanoma 96.5%

Cc1cn(-c2cc(NC(=O)c3ccc(C)c(-n4cc(-c5cnc6cccnn56)nn4)c3)cc(C(F)(F)F)c2)cn1
active: HT29 colon 7.41%
inactive: HCT-15 colon 84.8% | SNB-75 CNS 122% | SNB-19 CNS 109% | U251 CNS 44.3% | PC-3 prostate 102% | SK-MEL-5 melanoma 53.9% | UACC-62 melanoma 11.3% | LOX IMVI melanoma 26.8% | SK-MEL-28 melanoma 23.5%

O=C(N/N=C/c1occc1Br)c1[nH]c2ccc(Br)cc2c1-c1ccccc1
active: HCT-15 colon -78% | HT29 colon -68.7% | SNB-75 CNS -78.2% | SNB-19 CNS -97.1% | U251 CNS -82.6% | PC-3 prostate -51.3% | SK-MEL-5 melanoma -97.6% | UACC-62 melanoma -95% | LOX IMVI melanoma -100% | SK-MEL-28 melanoma -96.5%

O=C1Nc2cc(-c3ccc(NS(=O)(=O)c4ccc(F)c(Cl)c4)cc3)ccc2/C1=C/c1ccc[nH]1
inactive: HCT-15 colon 14% | SNB-75 CNS 62.7% | SNB-19 CNS 46.6% | PC-3 prostate 30.2% | SK-MEL-5 melanoma 58.8% | UACC-62 melanoma 32.9% | SK-MEL-28 melanoma 41.4%
active: HT29 colon -18.4% | U251 CNS 2.34% | LOX IMVI melanoma 0.97%

O=C1Nc2ccccc2/C1=C\c1ccc(OCC(=O)c2ccc(Br)cc2)cc1
inactive: HCT-15 colon 45.4% | HT29 colon 82.7% | SNB-75 CNS 79.6% | SNB-19 CNS 79.6% | U251 CNS 71.5% | PC-3 prostate 62.4% | SK-MEL-5 melanoma 28.9% | UACC-62 melanoma 52.6% | LOX IMVI melanoma 28.9% | SK-MEL-28 melanoma 80.2%

Cn1cc(-c2cc(N)n3nc(-c4c[nH]c5ccc(F)cc45)cc3n2)c2cc(Br)cnc21
active: HCT-15 colon -11.7% | LOX IMVI melanoma -56.8%
inactive: HT29 colon 25.8% | SNB-75 CNS 134% | SNB-19 CNS 98.3% | U251 CNS 22.4% | PC-3 prostate 53.8% | SK-MEL-5 melanoma 78.8% | UACC-62 melanoma 73.7% | SK-MEL-28 melanoma 80%

CN1C(=O)C2(C(C#N)=C(c3ccc(Cl)cc3)Nc3c2c(-c2ccccc2)nn3-c2ccccc2)c2ccccc21 (stereo not given)
inactive: HCT-15 colon 87.6% | HT29 colon 85.2% | SNB-75 CNS 69.4% | SNB-19 CNS 87% | U251 CNS 102% | PC-3 prostate 85.8% | SK-MEL-5 melanoma 88.1% | UACC-62 melanoma 69.5% | LOX IMVI melanoma 55.3% | SK-MEL-28 melanoma 94.2%

Reference: PubChem BioAssay (NCI)
